# Laboratory results reported in PubChem BioAssay.
# Results with a measured potency or affinity are listed apart. Records with an inconclusive call do not appear. Unmarked numbers belong to inactive results. No rule for the calls is given here.
# Assay: NIH:OVCAR-3 ovarian cancer cell cytotoxicity, dose response, PAX8 inhibitor project, plate reader, dry powder samples (AID 743044)
# Details: NIH:OVCAR-3 ovarian cancer cell viability; max activity: at 35 µM, active compounds read low unless noted; series mostly up to 50 µM
row,Structure (SMILES),max activity
1,C[C@@H]1CCCCO[C@@H](CN(C)Cc2ccc(C(F)(F)F)cc2)[C@@H](C)CN([C@@H](C)CO)C(=O)c2cc(NS(=O)(=O)c3ccc(F)cc3)ccc2O1,"-6.83% [at 16 µM, active compounds read low]"
2,C[C@H](CO)N1C[C@H](C)[C@H](CN(C)S(=O)(=O)c2ccc(Cl)cc2)OCCCC[C@H](C)Oc2ccc(NS(=O)(=O)c3ccc(F)cc3)cc2C1=O,20.8%
3,Cc1noc(C)c1S(=O)(=O)N(C)C[C@@H]1OCCCC[C@H](C)Oc2ccc(NS(=O)(=O)c3ccc(Cl)cc3)cc2C(=O)N([C@H](C)CO)C[C@@H]1C,"-11.5% [at 0.5 µM, active compounds read low]"
4,C[C@@H]1CCCCO[C@H](CN(C)Cc2ccc(Cl)c(Cl)c2)[C@H](C)CN([C@@H](C)CO)C(=O)c2cc(NC(=O)Nc3ccccc3)ccc2O1,4.55%
5,C[C@@H]1CCCCO[C@H](CN(C)Cc2ccc(C(F)(F)F)cc2)[C@H](C)CN([C@@H](C)CO)C(=O)c2cc(NS(=O)(=O)c3cccs3)ccc2O1,"-8.64% [at 0.5 µM, active compounds read low]"
6,CCCNC(=O)Nc1ccc2c(c1)OC[C@H](C)N(Cc1ccc(-c3ccccn3)cc1)C[C@@H](C)[C@@H](OC)CN(C)C2=O,60.3%
7,C[C@@H]1CN([C@H](C)CO)C(=O)c2cc(NC(=O)Nc3ccc(F)cc3)ccc2O[C@@H](C)CCCCO[C@@H]1CN(C)Cc1ccc2c(c1)OCO2,"-19.6% [at 4.2 µM, active compounds read low]"
8,C[C@@H]1CN([C@H](C)CO)C(=O)Cc2cc(NC(=O)Nc3ccc(F)cc3)ccc2O[C@H]1CN(C)Cc1ccc(Cl)c(Cl)c1,"19.8% [at 0.5 µM, active compounds read low]"
9,C[C@@H]1CCCCO[C@@H](CN(C)Cc2ccc(C(F)(F)F)cc2)[C@@H](C)CN([C@@H](C)CO)C(=O)c2cc(NS(=O)(=O)c3ccccc3)ccc2O1,"24.1% [at 0.26 µM, active compounds read low]"
10,O=C(C[C@H]1CC[C@H]2[C@@H](COC[C@@H](O)CN2Cc2ccc(Oc3ccccc3)cc2)O1)N1CCCCC1,35%
11,C[C@@H]1CN([C@H](C)CO)S(=O)(=O)c2ccc(C#CC3CCCC3)cc2O[C@@H]1CN(C)C(=O)Cc1ccncc1,"16.7% [at 0.5 µM, active compounds read low]"
12,COc1ccc(NC(=O)Nc2ccc3c(c2)CC(=O)N([C@H](C)CO)C[C@@H](C)[C@@H](CN(C)Cc2ccc(Oc4ccccc4)cc2)O3)cc1,"-8.95% [at 16 µM, active compounds read low]"
13,C[C@@H]1CCCCO[C@@H](CN(C)C(=O)Nc2cccc3ccccc23)[C@H](C)CN([C@H](C)CO)C(=O)c2cc(NS(=O)(=O)c3ccccc3)ccc2O1,"28.6% [at 2.1 µM, active compounds read low]"
14,O=C(Nc1ccc(Cl)c(Cl)c1)N[C@@H]1CC[C@H](CCn2cc(C3CCCCC3)nn2)O[C@H]1CO,"-6.27% [at 16 µM, active compounds read low]"
15,C[C@@H]1CCCCO[C@H](CN(C)Cc2ccc(C(F)(F)F)cc2)[C@H](C)CN([C@H](C)CO)C(=O)c2cc(NS(=O)(=O)c3cccs3)ccc2O1,"29.1% [at 0.26 µM, active compounds read low]"
16,C[C@H](CO)N1C[C@H](C)[C@@H](CN(C)S(=O)(=O)c2ccc(Cl)cc2)OCCCC[C@H](C)Oc2ccc(NS(=O)(=O)c3ccc(Cl)cc3)cc2C1=O,"-14.4% [at 8 µM, active compounds read low]"
17,C[C@@H]1CN([C@@H](C)CO)C(=O)Cc2cc(NC(=O)CCC(F)(F)F)ccc2O[C@H]1CN(C)Cc1ccc(-c2ccccc2)cc1,"-2.75% [at 16 µM, active compounds read low]"
18,COc1cccc(S(=O)(=O)N2CC[C@H]3[C@@H](CO)N(C)c4ccc(C#Cc5ccc(F)cc5)cc4[C@H]32)c1,-17.2%
19,C[C@@H]1CCCCO[C@H](CN(C)Cc2ccc(C(F)(F)F)cc2)[C@H](C)CN([C@H](C)CO)C(=O)c2cc(NS(=O)(=O)c3ccccc3)ccc2O1,-11.2%
